TLR4-MyD88 BLA: inhibitors of human TLR4-MyD88 binding. O00206+Q99836. AID 861. HeLa CL3-4 TLR4/MyD88 BLA complementation, FRET ratio. 0.18% of 200,000 active. inhibition, % at 8.4 µM; in the data active means inhibition above about 25%
NOD2 RIPK2 PPI: inhibitors of human NOD2-RIPK2 interaction | 0.38% of 360,000 active | AID 624267 | inhibition, % at 4.98 µM | CHO BLA complementation NOD2-RIPK2, CCF4 ratio | O43353; in the data active means inhibition above about 21%
HSF-1 act: increases HSF-1 driven luciferase reporter signal; NIH3T3-HGL HSF-1 luciferase reporter, MG132, 8 h; 100% = twice DMSO control signal; activation, % at 9 µM; 1.7% of 300,000 active; AID 504408;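 active means mean replicate activation of at least 50% with a set share of replicates each reaching 50%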
TLR9-MyD88 inh: TLR9-MyD88 interaction inhibition. Q9NR96+Q99836. CHO BLA complementation TLR9-MyD88, CCF4 FRET ratio. inhibition, % at 4.98 µM. 0.21% of 340,000 active;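 active means inhibition above the mean over all tested compounds plus 3 SD, cut at about 21% in these data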
HSF1 inhib: HSF1 inhibition | AID 2098 | NIH3T3-HGL HSE-luciferase, MG132-induced, luminescence 8 h; hits give low values | 0.77% of 300,000 active | activity change, negative = inhibition, % at 7.5 µM (by protocol);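 active means more than half of replicate wells show activity change below -50%, luminescence cut by over half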;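 further: luciferase reports HSF-1 transcriptional activity via heat shock element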
Each line names hits and unclear results; the compound was inactive in the other large screens; ! = a repeat was not active. Shown are actives, neighbours in structure and some others; about 2.4% of the full set was active somewhere.

CC(C)NC(=O)NS(=O)(=O)c1cnccc1N1CCCCC1	HSF-1 act 50.5
CCC(C)C(CO)NCCCn1cnc2c(SC)ncnc21 (centres undefined)	none (no result: TLR4-MyD88 BLA, HSF-1 act, HSF1 inhib)
CCOC(=O)CSc1ccc2nnc(-c3ccncc3)n2n1	HSF-1 act 55
C[C@H](NC(=O)c1ccco1)C(=O)NCc1cccs1	none (no result: TLR4-MyD88 BLA, HSF-1 act, HSF1 inhib)
CCc1nc2ccc(C(=O)NCCCN3CCCC3=O)cn2c1N(C)CCC(C)C	none (no result: TLR4-MyD88 BLA, HSF-1 act, TLR9-MyD88 inh, HSF1 inhib)
COC(=O)c1cn(C(=O)OC)c2ccccc12	none
N#C/C(=C\c1ccccc1[N+](=O)[O-])C(=O)NCc1ccccc1	none (no result: TLR4-MyD88 BLA)
COc1ccc(N(CC(=O)NCCC2=CCCCC2)S(=O)(=O)c2ccccc2)cc1	HSF-1 act 97 (no result: TLR4-MyD88 BLA)
O=c1[nH]c2ccccc2nc1/C=C(\O)c1cccs1	none
CC(C)[C@H]1COCCS(=O)(=O)N1Cc1ccccc1-c1ccc(F)cc1	none (no result: TLR4-MyD88 BLA, HSF-1 act, HSF1 inhib)
CC1CC(C)CN(C(=O)CCS(=O)(=O)c2ccc3c(c2)NC(=O)CS3)C1 (centres undefined)	HSF-1 act 85 (no result: TLR4-MyD88 BLA)
COc1ccc(C2NC(=S)NC3=C2N2CCC3CC2)cc1 (centres undefined)	none (no result: TLR4-MyD88 BLA)
CNCc1c(OCc2ccccc2F)ccc2ccccc12	HSF1 inhib -71.2
COc1ccccc1-c1nc(C#N)c(N2CCN(Cc3ccccc3)CC2)o1	none
C=CCc1ccc(OCC(O)CO)c(OC)c1 (centres undefined)	HSF-1 act 71
O=C(Nc1nc2ccccc2[nH]1)c1ccc([N+](=O)[O-])cc1	HSF-1 act 61
Cc1cc(N2CCC(C)CC2)c(F)cc1[N+](=O)[O-]	none
Cc1ccc(NC(=O)c2sc3nc(C)cc(C)c3c2N)cc1	none (no result: TLR4-MyD88 BLA)
O=C(CN1C(=O)NC2(CCOc3ccccc32)C1=O)NCCc1ccc(F)cc1 (centres undefined)	none (no result: TLR4-MyD88 BLA, HSF-1 act, HSF1 inhib)
CN(CC(=O)Nc1cccc(F)c1)C(=O)c1ccccc1-n1cnnn1	none (no result: TLR4-MyD88 BLA, HSF-1 act, HSF1 inhib)
N#Cc1c(NC(=O)/C=C/C(=O)O)sc2c1CCN(Cc1ccccc1)C2	HSF-1 act 58.7 (no result: TLR4-MyD88 BLA)
COc1ccc(N(CC(=O)N2CCc3ccccc32)S(=O)(=O)c2c(C)noc2C)cc1	HSF-1 act 77.0
Cc1nc2ccc(NC(=O)c3cccs3)cc2s1	none (no result: TLR4-MyD88 BLA)
CCOC(=O)c1sc(NC(=O)c2ccc(C)s2)cc1C	HSF-1 act 69
O=C(O)c1cccc(COc2ccc(CO)cc2Cl)c1	HSF1 inhib -91 (no result: TLR4-MyD88 BLA)
Cc1ccc(C(=O)NC(=C(Cl)Cl)S(=O)(=O)c2ccccc2)cc1	HSF-1 act 113
COC(=O)c1ccc(COc2ccc(C=O)cc2OC)o1	none
CCOc1ccc(OCCn2nnc3ccccc3c2=O)cc1	HSF-1 act 83.4
CCOC(=O)CC1NCCc2c1[nH]c1ccc(OC)cc21 (centres undefined)	HSF-1 act 57.8 (no result: TLR4-MyD88 BLA)
CN1CCN(C(=O)/C(=C/c2cccnc2)NC(=O)c2cccc(Br)c2)CC1	HSF-1 act 72 (no result: TLR4-MyD88 BLA)
Cc1cnc(NC(=O)C2CC(=O)N(c3cccc(Cl)c3)C2)s1 (centres undefined)	HSF-1 act 77 (no result: TLR4-MyD88 BLA)
O=[N+]([O-])c1ccc(O)c2cccnc12	none
COc1ccc(N(CC(=O)Nc2cccc(C)c2)S(=O)(=O)c2c(C)noc2C)cc1	HSF1 inhib -69.4 (no result: TLR4-MyD88 BLA)
COc1ccc(C(=O)c2c[nH]c(C(=O)NCc3ccco3)c2)cc1	none
CCc1nc2sc3ccccc3c(=O)c2c(=O)n1Cc1ccc(OC)cc1	HSF1 inhib -65 (no result: TLR4-MyD88 BLA)
COc1ccc(S(N)(=O)=O)cc1C(=O)NNC(=O)CN(C)S(=O)(=O)c1ccc(Cl)cc1	none (no result: TLR4-MyD88 BLA, HSF-1 act, HSF1 inhib)
O=C(CSc1ccccc1)Nc1cccc(NC(=O)c2ccco2)c1	HSF1 inhib -68
Cn1c(C(=O)N2CCc3ccccc3C2)cc2oc3ccccc3c21	HSF-1 act 66
O=C(NCc1ccccn1)c1cccc([N+](=O)[O-])c1	HSF-1 act 61.6
COCCCC/C(=N\OCCN)c1ccc(C(F)(F)F)cc1	HSF1 inhib -81!
CNS(=O)(=O)c1cccc(C(=O)OCc2csc(-c3ccccc3)n2)c1	HSF-1 act 67
COC1(OC)C(/C=C/c2ccc(Cl)cc2)C(C#N)(C#N)C1(OC)OC (centres undefined)	HSF-1 act 99
COc1ccc(-c2nc(CS(=O)CC(=O)NCc3cccnc3)c(C)o2)cc1 (centres undefined)	none
O=C(CC(=O)c1c(F)cccc1Cl)c1ccccc1O	none (no result: TLR4-MyD88 BLA)
Cc1cc(N2CCCC2)c(F)cc1/C=C\[N+](=O)[O-]	HSF-1 act 207
CCCCNC(=S)Nc1ccc(OC)nc1	HSF-1 act 65.4
